Among the data in PubChem BioAssay are composite z-score and z-score values, retold here.

Assay [1] is described as follows: binders of probe aFSTL3 on microarray, primary screen, stem cell growth factor project, biochemical, small-molecule microarray, fluorescence 635/667 (AID 1064).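 Further: measures binding of the biotinylated anti-FSTL3 antibody to printed compounds.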 Conditions: higher = more signal.
Assay [2] can be described thus: binders from COS7 lysate, DM2A8 probe, primary screen, torsin A project, cell lysate, small-molecule microarray, fluorescence 635/667 (AID 1065). Conditions: higher = more signal, COS7 lysate expressing mutant human TOR1A.
Assay [3] is described as follows: binders of probe aFGF2 on microarray, primary screen, stem cell growth factor project, biochemical, small-molecule microarray, fluorescence 635/667 (AID 1067).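 Further: measures binding of biotinylated aFGF2 protein to printed compounds on slides; z-score merges feature fluorescence and signal-to-noise across triplicate slides.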 Conditions: higher = more signal.
Assay [4] can be described thus: binders of probe aFGF10 on microarray, primary screen, stem cell growth factor project, biochemical, small-molecule microarray, fluorescence 635/667 (AID 1071).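 Further: score merges 667 nm spot intensity and signal to noise from triplicate slides.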 The note with it: higher = more signal.
Assay [5] deals with Neurogenic locus notch homolog protein 2 (Homo sapiens) (UniProt Q04721). The experiment in a line: Notch2 binders on small-molecule microarrays, primary screen, biochemical, small-molecule microarray, 635 nm fluorescence, stem cell growth factors (AID 1073). The note with it: Notch2 binding, higher = more signal.
Sequence of Neurogenic locus notch homolog protein 2 (Homo sapiens) (Q04721 whole entry, looked up, canonical isoform): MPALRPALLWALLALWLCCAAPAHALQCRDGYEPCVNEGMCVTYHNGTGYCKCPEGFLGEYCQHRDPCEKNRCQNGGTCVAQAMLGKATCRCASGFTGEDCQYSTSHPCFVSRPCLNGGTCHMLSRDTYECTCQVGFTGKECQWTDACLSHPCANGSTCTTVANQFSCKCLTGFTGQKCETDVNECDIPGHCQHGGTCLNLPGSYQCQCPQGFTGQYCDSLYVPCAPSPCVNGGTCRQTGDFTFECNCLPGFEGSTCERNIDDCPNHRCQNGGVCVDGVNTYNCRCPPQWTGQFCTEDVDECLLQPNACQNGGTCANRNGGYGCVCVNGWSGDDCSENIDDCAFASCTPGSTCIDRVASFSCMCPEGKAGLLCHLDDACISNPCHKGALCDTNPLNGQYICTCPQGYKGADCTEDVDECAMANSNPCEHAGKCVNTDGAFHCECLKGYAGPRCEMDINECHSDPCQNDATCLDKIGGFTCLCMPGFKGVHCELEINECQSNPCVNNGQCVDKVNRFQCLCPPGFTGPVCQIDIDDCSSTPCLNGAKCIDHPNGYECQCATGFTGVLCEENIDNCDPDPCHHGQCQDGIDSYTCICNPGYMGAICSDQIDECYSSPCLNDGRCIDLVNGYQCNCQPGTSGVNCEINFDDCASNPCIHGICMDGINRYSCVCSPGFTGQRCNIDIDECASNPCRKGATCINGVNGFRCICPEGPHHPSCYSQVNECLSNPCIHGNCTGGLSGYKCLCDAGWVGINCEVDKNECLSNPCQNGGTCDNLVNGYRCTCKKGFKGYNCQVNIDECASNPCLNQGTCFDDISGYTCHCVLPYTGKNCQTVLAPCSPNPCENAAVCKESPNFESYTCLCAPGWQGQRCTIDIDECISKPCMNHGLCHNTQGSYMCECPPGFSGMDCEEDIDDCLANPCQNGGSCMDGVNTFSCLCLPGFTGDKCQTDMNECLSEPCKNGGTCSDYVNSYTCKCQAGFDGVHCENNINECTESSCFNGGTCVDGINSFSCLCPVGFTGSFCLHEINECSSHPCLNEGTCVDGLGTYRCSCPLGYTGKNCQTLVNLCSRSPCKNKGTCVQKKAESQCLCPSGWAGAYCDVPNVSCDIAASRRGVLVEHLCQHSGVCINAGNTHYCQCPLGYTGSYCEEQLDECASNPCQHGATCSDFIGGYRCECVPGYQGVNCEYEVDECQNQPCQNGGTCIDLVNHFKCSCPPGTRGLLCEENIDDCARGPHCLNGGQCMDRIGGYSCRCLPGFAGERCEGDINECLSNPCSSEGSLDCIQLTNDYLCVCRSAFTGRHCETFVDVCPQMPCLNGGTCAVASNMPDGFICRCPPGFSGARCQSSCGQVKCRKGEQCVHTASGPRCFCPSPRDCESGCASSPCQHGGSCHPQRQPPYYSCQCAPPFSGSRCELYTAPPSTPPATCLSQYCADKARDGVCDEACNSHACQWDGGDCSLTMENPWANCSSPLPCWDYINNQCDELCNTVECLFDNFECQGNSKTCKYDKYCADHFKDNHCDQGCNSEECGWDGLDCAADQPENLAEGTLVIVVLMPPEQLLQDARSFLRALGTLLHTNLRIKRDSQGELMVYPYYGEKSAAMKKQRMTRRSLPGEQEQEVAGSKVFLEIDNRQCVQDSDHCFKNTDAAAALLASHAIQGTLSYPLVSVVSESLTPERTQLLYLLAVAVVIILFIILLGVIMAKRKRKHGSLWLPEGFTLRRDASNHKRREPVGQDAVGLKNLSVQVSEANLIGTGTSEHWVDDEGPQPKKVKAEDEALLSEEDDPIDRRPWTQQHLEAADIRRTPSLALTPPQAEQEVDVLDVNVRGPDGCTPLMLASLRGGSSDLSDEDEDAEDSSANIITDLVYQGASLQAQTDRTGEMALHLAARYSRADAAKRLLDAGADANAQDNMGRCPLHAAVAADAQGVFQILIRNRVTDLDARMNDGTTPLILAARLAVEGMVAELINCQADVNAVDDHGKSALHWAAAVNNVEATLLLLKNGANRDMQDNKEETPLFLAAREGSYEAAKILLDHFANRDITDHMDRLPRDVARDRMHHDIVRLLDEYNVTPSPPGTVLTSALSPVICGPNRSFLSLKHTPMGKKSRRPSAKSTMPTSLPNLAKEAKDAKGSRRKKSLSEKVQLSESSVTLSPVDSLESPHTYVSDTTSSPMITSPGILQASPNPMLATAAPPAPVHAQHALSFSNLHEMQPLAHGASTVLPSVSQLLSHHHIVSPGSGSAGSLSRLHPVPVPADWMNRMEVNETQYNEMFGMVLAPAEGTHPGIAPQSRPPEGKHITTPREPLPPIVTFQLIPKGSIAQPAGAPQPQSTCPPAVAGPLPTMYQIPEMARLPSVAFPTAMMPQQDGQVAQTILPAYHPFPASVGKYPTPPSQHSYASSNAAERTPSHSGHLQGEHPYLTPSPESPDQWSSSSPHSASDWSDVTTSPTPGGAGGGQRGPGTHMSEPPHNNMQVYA
Assay [6] concerns the target Pro-neuregulin-1, membrane-bound isoform (Homo sapiens) (UniProt Q02297). Put plainly: NRG1 binders on small-molecule microarrays, primary screen, psychiatric disease protein project, biochemical, small-molecule microarray, fluorescence 635/667 (AID 1075).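 Further: score combines 667 nm spot fluorescence with signal to noise.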 The note with it: NRG1 binding, 635 nm fluorescence, higher = more signal.
Assay [7] relates to Neuregulin-1 EGF-like domain. The experiment in a line: binders of neuregulin-1 EGF-like domain, primary screen, biochemical, small-molecule microarray, 635 nm fluorescence (AID 1081).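 Further: binding of the protein to compounds printed on small-molecule microarray slides.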 Conditions: small-molecule microarray binding, higher = more signal.
Assay [8] in a line: FRG1 promoter luciferase signal modulators, primary screen, FRG1 inhibition for FSHD, cell-based, C2C12 myotubes, firefly/Renilla luciferase, luminescence (AID 1084). Conditions: higher = more signal, called active from +8 up or from −8 down.
Assay [9] can be described thus: binders of probe aFST on microarray, primary screen, stem cell growth factor project, biochemical, small-molecule microarray, fluorescence 635/667 (AID 1086).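 Further: score merges 667 nm fluorescence with signal-to-noise of each printed compound spot.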 The note with it: higher = more signal.
Assay [10] is described as follows: binders of probe aHhip on microarray, primary screen, stem cell growth factor project, biochemical, small-molecule microarray, fluorescence 635/667 (AID 1087).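 Further: score merges spot fluorescence at 667nm with spot signal to noise ratio.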 Conditions: higher = more signal.

The source made the active and inactive calls.

Sequence of Pro-neuregulin-1, membrane-bound isoform (Homo sapiens) (Q02297 whole entry, looked up, the tested form may be a part, canonical isoform): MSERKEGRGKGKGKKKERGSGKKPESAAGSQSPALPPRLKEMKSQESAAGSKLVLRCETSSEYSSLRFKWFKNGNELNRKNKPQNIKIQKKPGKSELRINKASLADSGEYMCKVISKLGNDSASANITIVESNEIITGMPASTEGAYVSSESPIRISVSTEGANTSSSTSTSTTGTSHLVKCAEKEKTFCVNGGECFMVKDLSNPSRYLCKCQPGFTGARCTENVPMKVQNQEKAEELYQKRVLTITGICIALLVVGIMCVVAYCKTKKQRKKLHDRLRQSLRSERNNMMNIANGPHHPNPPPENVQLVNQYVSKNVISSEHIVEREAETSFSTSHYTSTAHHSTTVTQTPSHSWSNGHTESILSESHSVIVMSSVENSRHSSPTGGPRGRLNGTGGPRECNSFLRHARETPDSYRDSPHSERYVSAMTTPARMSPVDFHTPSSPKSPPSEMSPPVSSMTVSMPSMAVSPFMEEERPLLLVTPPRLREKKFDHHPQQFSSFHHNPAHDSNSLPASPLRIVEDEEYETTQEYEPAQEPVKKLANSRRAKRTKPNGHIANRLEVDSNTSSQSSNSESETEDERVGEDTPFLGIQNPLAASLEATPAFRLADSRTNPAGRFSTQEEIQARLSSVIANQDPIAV

For `N#Cc1ccc(NN2C(C(O)c3ccc(B(O)O)cc3)C=CC3CN(c4ccccc4)C(=O)C32)cc1` (stereo not given), the composite z-score in [1] was 0.057; in assay [2] it was 0.239; in assay [3], -0.0893; in assay [4], 0.0196; in [5], 0.074; in assay [6], 0.501. Besides, the composite z-score in assay [7] is 1.07; in [9], -0.0118; in [10], -0.439. Also, the z-score in [8] was 3.26 (inactive).
With `COCCCNC(=O)[C@@]1(Cc2ccccc2I)c2ccccc2C(=O)N(Cc2ccccc2C(F)(F)F)[C@H]1c1ccc(CO)cc1`, the composite z-score was 0.088 in [1]; 0.395 in assay [2]; -0.0232 in assay [3]; -0.283 in [4]; -1.01 in [5]; 0.988 in assay [6]. Moreover, the composite z-score in [7] was 1.05; in assay [9], 0.341; in assay [10] it was 0.0826. The z-score in assay [8] is -1.78 (inactive).
In the case of `COCCOC(=O)N1C(=O)[C@@]2(c3ccccc31)[C@H](C(=O)Nc1nc3ccccc3s1)[C@H]1C(=O)O[C@H](c3ccccc3)[C@H](c3ccccc3)N1[C@@H]2c1ccccc1OCCO`, the composite z-score in assay [1] was 0.451; in assay [2], 0.0049; in assay [3], -0.0036; in [4] it was 0.798; in assay [5], 1.15; in assay [6] it was 1.05. Besides, the figures for the composite z-score in assay [7], in assay [9] and in assay [10] were 1.2, 0.318 and 0.157, respectively. Also, the z-score in [8] was 2.13 (inactive).
On to `CCc1cccc(NC(=O)O[C@H]2[C@H](OC(=O)Nc3ccccc3-c3ccccc3)[C@H](OC(=O)Nc3ccccc3-c3ccccc3)[C@@H](OC)O[C@@H]2CO)c1`, for which the composite z-score in [1] was -0.189; in assay [2], 0.42; in assay [3], 0.155; in assay [4] it was 0.576; in assay [5], 1.54; in assay [6] it was 1.48. Also, the composite z-score in assay [7] was 1.11; in assay [9], 1.14; in assay [10], -0.214. Besides, the z-score in assay [8] is -0.714 (inactive).
For the compound `COC(=O)C(CC#Cc1ccc2c(c1)[C@]1(C(=O)N2)[C@H](c2ccccc2OCCO)N2[C@H](c3ccccc3)[C@H](c3ccccc3)OC(=O)[C@H]2[C@@H]1C(=O)N1CCN(c2ncccn2)CC1)C(=O)OC`, the composite z-score in assay [1] was -0.35; in assay [2] it was 0.474; in assay [3] it was -0.0937; in [4] it was 0.431; in assay [5], 0.852; in assay [6], 1.31. Besides, the composite z-score in assay [7] is 1.13; in [9] it was 0.255; in assay [10], -0.11. In [8], the z-score was -1.46 (inactive).
Turning to `CC(C)C[C@@H]1NC(=O)[C@@H]2C[C@H](C(=O)NCCCCCCNC(=O)CS)[C@H](c3ccc(O)cc3)N2C1=O`, the composite z-score was -0.0857 in assay [1]; 1.48 in [2]; -0.0202 in [3]; 0.938 in assay [4]; 0.604 in assay [5]; 1.35 in [6]. In addition, the composite z-score in assay [7] is 1.37; in assay [9], 0.694; in assay [10] it was -0.0346. For the same compound, the z-score in assay [8] was 0.0812 (inactive).
For the compound `CC[C@@H](O[Si](C#C[Si](C(C)C)(C(C)C)C(C)C)(C(C)C)C(C)C)c1cn(Cc2cccc(Cl)c2)nn1`, the composite z-score in assay [1] was -0.385; in assay [2], 0.6; in [3] it was -0.0594; in [4], 0.238; in assay [5] it was 0.863; in assay [6], -0.019. The composite z-score in assay [7] was 0.69; in assay [9], 0.197; in [10] it was -0.0003. Also, the z-score in assay [8] is -0.0554 (inactive).
Take `O=C1c2ccccc2[C@@]2(Cc3ccccc3N(CC(F)(F)F)C2=O)[C@H](c2ccc(CO)cc2)N1Cc1ccccc1`: the composite z-score is 0.386 in [1]; 0.0025 in [2]; -0.124 in [3]; 0.316 in [4]; -0.661 in assay [5]; 0.0876 in [6]. Moreover, the results for the composite z-score in assay [7], in assay [9] and in [10] were -0.533, -0.0539 and -0.129, respectively. Moreover, the z-score in [8] is 0.605 (inactive).
Consider `C=CCOC(=O)[C@H]1[C@@H]2C(=O)O[C@@H](c3ccccc3)[C@@H](c3ccccc3)N2[C@@H](c2ccc(OCCOC(=O)[C@H]3C[C@H]4C(=O)NCC(=O)N4[C@H]3c3cccc(OCCO)c3)cc2)[C@]12C(=O)Nc1ccc(I)cc12`, for which the composite z-score in [1] was -0.365; in [2], 0.469; in [3], -0.045; in assay [4] it was 0.589; in assay [5], 0.81; in assay [6], 0.388. Moreover, the composite z-score in [7] is 1.3; in assay [9] it was 0.557; in [10], 0.28. For the same compound, in assay [8], the z-score was -0.18 (inactive).
On to `COc1ccc(CCNC(=O)[C@@]2(C)c3ccccc3C(=O)N(Cc3ccc(OC(F)(F)F)cc3)[C@H]2c2ccc(CO)cc2)cc1`, for which the composite z-score in [1] is -1.45; in assay [2], 0.197; in [3], -0.0211; in assay [4] it was 0.0093; in [5], 0.484; in assay [6], 0.41. Moreover, the composite z-score is 1.12 in assay [7], 0.122 in [9] and -0.679 in [10]. Besides, the z-score in assay [8] is -4.33 (inactive).
Take `COc1ccc(CCNC(=O)[C@@H]2c3ccccc3C(=O)N(C(C)C)[C@H]2c2ccc(CO)cc2)cc1`: the composite z-score in assay [1] was 1.42; in assay [2], -0.489; in [3], -0.142; in [4], -0.92; in assay [5], -1.48; in [6] it was 0.0203. Besides, the composite z-score in assay [7] was 0.209; in assay [9], -0.36; in assay [10], -0.379. Also, the z-score in assay [8] is -1.15 (inactive).
For the compound `COCCOC(=O)N1C(=O)[C@@]2(c3cc(C#CCCO)ccc31)[C@H](C(=O)N1CCN(c3ncccn3)CC1)[C@H]1C(=O)O[C@H](c3ccccc3)[C@H](c3ccccc3)N1[C@@H]2c1ccc(OCCO)cc1`, the composite z-score in assay [1] was -0.372; in assay [2] it was 0.713; in assay [3], 0.0001; in assay [4], 0.641; in [5], 0.718; in assay [6], 1.53. The composite z-score in assay [7] is 1.3; in assay [9], 0.832; in assay [10], -0.171. For the same compound, in assay [8], the z-score was -0.31 (inactive).
`Cc1ccc(S[C@]2(C(=O)NCc3ccccc3)CC(=O)N(Cc3ccccc3C(F)(F)F)[C@@H]2c2ccc(CO)cc2I)cc1`: the composite z-score was 0.412 in [1]; -0.135 in assay [2]; -0.106 in [3]; -0.655 in [4]; -0.717 in assay [5]; 1.56 in assay [6]. The composite z-score was 0.472 in assay [7], -0.319 in assay [9] and -0.251 in assay [10]. Besides, in [8], the z-score is -0.701 (inactive).
As to `Cc1ccc(S[C@]2(C(=O)NC3CC3)CC(=O)N(C3Cc4ccccc4C3)[C@@H]2c2ccc(CO)cc2I)cc1`, the composite z-score in assay [1] is 0.851; in assay [2] it was -0.1; in assay [3], -0.133; in assay [4], -0.0222; in assay [5], -0.603; in [6] it was 0.996. The figures for the composite z-score in assay [7], in [9] and in assay [10] were 0.381, -0.228 and -0.286, respectively. Besides, the z-score in assay [8] was -2.24 (inactive).
